Screen size: about 5,500 compounds; about 2,000 (36%) were called active. Inconclusive results (about 18%) are left out. No stated cut-off is given here; in the data, active means normalized growth mostly below about 0.91 (no sharp cut-off); inconclusive means no clear call, values can overlap the other calls; inactive means mostly above about 0.92. The list shows a part of the results.
Experiment: chemical genetic growth profiling, strain panel (AID 1159580);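 further: tested at 20 µM; growth read once vehicle control cultures reached saturation at 30 °C; 1 = growth at the plate median or of vehicle wells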
Conditions: S. cerevisiae deletion strains, growth OD

Measured: normalized growth

COc1c(-c2coc3cc4c(cc3c2=O)CC(OC(C)=O)C(C)(C)O4)ccc2c1C=CC(C)(C)O2 (stereo not given)
inactive: locus YAL021C, strain ccr4, stronger effect = lower value 1.01 | locus YAL026C, strain drs2, stronger effect = lower value 1.04 | locus YAL030W, strain snc1, stronger effect = lower value 1.03 | locus YBL061C, strain skt5, stronger effect = lower value 1.02 | locus YBR009C, strain hhf1, stronger effect = lower value 1.02 | locus YBR023C, strain chs3, stronger effect = lower value 1.03 | locus YBR171W, strain sec66, stronger effect = lower value 1.05 | locus YBR231C, strain swc5, stronger effect = lower value 1.05 | locus YBR279W, strain paf1, stronger effect = lower value 1.03 | locus YCL011C, strain gbp2, stronger effect = lower value 1.04 | locus YCL016C, strain dcc1, stronger effect = lower value 1.03 | locus YCL061C, strain MRC1, stronger effect = lower value 1.03 | locus YCL069W, strain vba3, stronger effect = lower value 1.04 | locus YCR088W, strain abp1, stronger effect = lower value 1.04 | locus YDL005C, strain med2, stronger effect = lower value 1.04 | locus YDL040C, strain nat1, stronger effect = lower value 1.03 | locus YDR001C, strain nth1, stronger effect = lower value 1.03 | locus YDR069C, strain doa4, stronger effect = lower value 1.03 | locus YDR137W, strain rgp1, stronger effect = lower value 1.08 | locus YDR159W, strain sac3, stronger effect = lower value 1.05 | locus YDR195W, strain ref2 1.05 | locus YDR297W, strain sur2, stronger effect = lower value 1.03 | locus YDR334W, strain swr1, stronger effect = lower value 1.03 | locus YDR335W, strain msn5, stronger effect = lower value 1.03 | locus YDR392W, strain spt3, stronger effect = lower value 0.945 | locus YEL003W, strain gim4, stronger effect = lower value 1.03 | locus YEL037C, strain rad23, stronger effect = lower value 1.02 | locus YEL061C, strain CIN8 (second series), stronger effect = lower value 1.04 | locus YER015W, strain faa2, stronger effect = lower value 1.03 | locus YER016W, strain bim1, stronger effect = lower value 1.03 | locus YER111C, strain swi4, stronger effect = lower value 1.02 | locus YER155C, strain BEM2 (second series), stronger effect = lower value 1.03 | locus YFR010W, strain ubp6, stronger effect = lower value 1.03 | locus YGL167C, strain pmr1, stronger effect = lower value 1.03 | locus YGL173C, strain kem1, stronger effect = lower value 1.03 | locus YGL227W, strain vid30, stronger effect = lower value 1.04 | locus YGL240W, strain doc1, stronger effect = lower value 1.03 | locus YGL253W, strain hxk2, stronger effect = lower value 1.04 | locus YHR013C, strain ard1, stronger effect = lower value 1.03 | locus YHR027C, strain rpn1, stronger effect = lower value 1.02 | locus YHR030C, strain SLT2, stronger effect = lower value 0.961 | locus YHR079C, strain IRE1, stronger effect = lower value 0.947 | locus YHR142W, strain chs7, stronger effect = lower value 1.05 | locus YJL092W, strain hpr5, stronger effect = lower value 1.04 | locus YJL095W, strain BCK1 (second series), stronger effect = lower value 1.03 | locus YJL095W, strain BCK1, stronger effect = lower value 0.973 | locus YJL115W, strain asf1, stronger effect = lower value 1.04 | locus YJL129C, strain trk1, stronger effect = lower value 1.06 | locus YJL154C, strain vps35, stronger effect = lower value 1.03 | locus YJL164C, strain tpk1, stronger effect = lower value 1.03 | locus YJL166W, strain qcr8, stronger effect = lower value 1.03 | locus YJL187C, strain SWE1, stronger effect = lower value 1.02 | locus YJR066W, strain TOR1, stronger effect = lower value 0.973 | locus YKL160W, strain elf1, stronger effect = lower value 1.04 | locus YKR026C, strain gcn3, stronger effect = lower value 1.04 | locus YKR091W, strain srl3, stronger effect = lower value 1.02 | locus YLL001W, strain dnm1, stronger effect = lower value 1.03 | locus YLL026W, stronger effect = lower value 1.02 | locus YLL041C, strain sdh2, stronger effect = lower value 1.02 | locus YLR027C, strain aat2, stronger effect = lower value 1.03 | locus YLR113W, strain HOG1, stronger effect = lower value 0.934 | locus YLR221C, strain rsa3, stronger effect = lower value 1.03 | locus YLR258W, strain gsy2, stronger effect = lower value 1.03 | locus YLR262C, strain YPT6 (second series), stronger effect = lower value 1.07 | locus YLR320W, strain mms22, stronger effect = lower value 1.03 | locus YLR342W, strain FKS1, stronger effect = lower value 1.03 | locus YLR357W, strain rsc2, stronger effect = lower value 1.04 | locus YLR370C, strain arc18, stronger effect = lower value 1.03 | locus YLR384C, strain iki3, stronger effect = lower value 1.02 | locus YML120C, strain ndi1, stronger effect = lower value 1.03 | locus YMR058W, strain fet3, stronger effect = lower value 1.04 | locus YMR125W, strain sto1, stronger effect = lower value 1.03 | locus YMR129W, stronger effect = lower value 1.03 | locus YMR205C, strain PFK2, stronger effect = lower value 1.04 | locus YMR231W, strain pep5, stronger effect = lower value 1.03 | locus YNL071W, strain lat1, stronger effect = lower value 1.03 | locus YNL183C, strain NPR1, stronger effect = lower value 0.925 | locus YNL209W, strain ssb2, stronger effect = lower value 1.03 | locus YNL248C, strain rpa49, stronger effect = lower value 1.03 | locus YNL322C, strain KRE1 (second series), stronger effect = lower value 1.02 | locus YNR049C, strain mso1, stronger effect = lower value 1.03 | locus YOR001W, strain rrp6, stronger effect = lower value 1.02 | locus YOR070C, strain gyp1, stronger effect = lower value 1.02 | locus YOR080W, strain dia2, stronger effect = lower value 1.02 | locus YOR083W, strain WHI5, stronger effect = lower value 1.03 | locus YOR106W, strain vam3, stronger effect = lower value 1.06 | locus YOR231W, strain MKK1, stronger effect = lower value 0.957 | locus YOR265W, strain rbl2, stronger effect = lower value 1.02 | locus YOR270C, strain vph1, stronger effect = lower value 1.03 | locus YOR290C, strain snf2, stronger effect = lower value 0.999 | locus YPL051W, strain arl3, stronger effect = lower value 1.03 | locus YPL078C, strain atp4, stronger effect = lower value 1.04 | locus YPL106C, strain sse1, stronger effect = lower value 1.05 | locus YPL240C, strain hsp82, stronger effect = lower value 1.02 | locus YPL256C, strain CLN2, stronger effect = lower value 0.958
